From PubChem
Most compounds without a hit are left out; they make up all but 6.6% or so of the library.
HT1080 IDH1KD tx – qHTS for induction of synthetic lethality in tumor cells producing 2HG: qHTS for the HT-1080-IDH1KD cell line | HT-1080 IDH1 knockdown viability, ATP luminescence, 48 h | Potency, µM (series often up to 46.1 µM), inactives show at the top dose activity, negative = toxicity, actives largely listed as cytotoxic | 360,000 tested, 2% active;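 note: 0% = DMSO wells and -100% = cell-free medium wells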
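Viability of IDH1-knockdown HT-1080 fibrosarcoma cells was assessed by CellTiter-Glo after 48 h at 37 °C with titrated compound; concentration-effect curves were classified by fit quality and response size.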
HT1080NT lethal – qHTS for induction of synthetic lethality in tumor cells producing 2HG: qHTS for the HT-1080-NT fibrosarcoma cell line; HT-1080-NT fibrosarcoma viability, CellTiter-Glo ATP luminescence, 48 h; Potency, µM (series often up to 46.1 µM), for the others: at the highest dose activity, negative = less viability, actives largely listed as cytotoxic; 360,000 tested, 1.6% active;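 note: NT is the 2HG producing partner of a matched IDH1 knockdown line; 0% = DMSO-treated cells and -100% = media-only wells without cells; nearly all actives have a fitted effect of over 55% in size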
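HT-1080-NT; 750 cells/well; 5% FBS RPMI; 48 h compound, 37 degrees C; CellTiter-Glo luminescence; curve fitting and curve-class assignment.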
TGFb inhibitor – qHTS for Inhibitors of TGF-b; HepG2 CAGA-GFP TGF-b/SMAD3 reporter, GFP fluorescence, 18 h; TGF-beta stimulated, 500 pg/mL final; Potency, µM (highest dose often 46.1 µM), without a hit: top-dose activity, negative = inhibition, hits mostly inhibitors; 410,000 tested, 1.2% active; note: % is set by controls: 0 for no effect and ±100 for the full control effect; nearly all actives have a fitted effect of over 65% in size
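HEPG2 CAGA-GFP reporter cells (1000/well, DMEM with 1% FBS) received compounds, then recombinant TGF-beta at 500 pg/mL final for 18 hours at 37 degrees C. Per-cell GFP summed per well was normalised to unstimulated and stimulated DMSO controls before curve fitting.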
KB-3-1 tox – qHTS assay for MDR1-selective chemotherapeutics: Primary screen using the parental adenocarcinoma cell KB-3-1; KB-3-1 viability, CellTiter-Glo ATP luminescence, 72 h; Potency, µM (highest dose often 46.1 µM), most hits filed as cytotoxic; 400,000 tested, 1.4% active; AID 1347075, 2019; note: % is set by controls: 0 for no effect and ±100 for the full control effect; nearly all actives have a fitted effect of over 60% in size
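KB-3-1 cells, DMEM (no phenol red) + 10% FBS; compound by pin transfer, 72 h, 37 °C. Readout: CellTiter-Glo luminescence after 10 min. Data normalized, curve-fitted.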
KB-V1 cytotox – qHTS assay for MDR1-selective chemotherapeutics: Primary screen using the drug-selected MDR subline cells KB-V1. KB-V1 MDR cells viability, CellTiter-Glo, 72 h. Potency, µM (highest dose often 46.1 µM), most hits filed as cytotoxic. 400,000 tested, 3.4% active. AID 1347076, 2019; note: % is set by controls: 0 for no effect and ±100 for the full control effect; nearly all actives have a fitted effect of over 60% in size
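Following 72 h at 37 degrees C with compound, KB-V1 cell viability was read by CellTiter-Glo luminescence, medium being phenol-red-free DMEM plus 10% FBS; concentration-response parameters came from normalized, curve-fitted qHTS data.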
HepG2 viability – qHTS for Inhibitors of TGF-b: Cytotox Counterscreen; HepG2 CAGA-GFP viability, ATP luminescence, 18 h; Potency, µM (doses to about 46.1 µM), for inactives: at the highest dose activity change, negative = cytotoxicity, most hits filed as cytotoxic; 410,000 tested, 0.76% active; AID 588856, 2011
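HepG2 CAGA-GFP cells (1000/well, DMEM with 1% FBS) received compound, then TGF-beta at 500 pg/mL final, and were incubated 18 hours at 37 degrees C. Viability was read by CellTiter-Glo luminescence. Media-only wells were set as complete cell-killing and DMSO as no toxicity.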
The depositor's hits bear a star; i = inactive; u = inconclusive; x = no result shown; ! = not active in a repeat; [ ] = another dose, or the depositor's remark. Calls come from the whole dose curve; as a rule, active = well fitted curve in the direction sought with a large enough effect; inconclusive = small, poorly fitted or top-dose-only effect, or another doubt; inactive = no such curve, though single readings can be large; an effect the other way counts as inactive or inconclusive. Potency is the fitted concentration of half-maximal effect.

SMILES	HT1080 IDH1KD tx	HT1080NT lethal	TGFb inhibitor	KB-3-1 tox	KB-V1 cytotox	HepG2 viability
COc1ccc(C(=O)Nc2ccc(-c3nc4ccccc4[nH]3)cc2)cc1OC	x	x	x	i	u	x
CCC(=O)Nc1ccc(CC)cc1-c1nc2ccccc2n(CC(=O)Nc2cccc(Cl)c2)c1=O	x	x	-17.0%	i	i	-25.3%
COC(=O)[C@@]12C[C@@H](CC(=O)NCc3cccc(C(F)(F)F)c3)C(=O)N(CCc3ccc(OC)c(OC)c3)C1=CCC(C)(C)C2	u	u	x	u	16.4µM*	x
CCOC(=O)c1sc(NC(=O)CSc2nc(C)cc(C)n2)c(C#N)c1C	-7.7%	-12.5%	1.0%	i	8.2µM*	-6.2%
Nc1ncc(-c2ccc(F)cc2)nc1N1CCN(CCO)CC1	28.7%	0.5%	25.7%	i	i	-7.6%
CCOC(=O)c1c2c(n(C)c1C)C(=O)C(=O)c1ccc(Br)cc1-2	u	u	u	3.66µM*	3.26µM*	-45.6%
NS(=O)(=O)c1ccc(Nc2nc(-c3ccc(F)cc3)cs2)cc1	14.6µM*	u	u	i	i	14.1%
COC(=O)Cc1ccc(NC(=O)C(c2ccccc2)c2ccccc2)cc1	6.5%	3.3%	0.3%	i	8.2µM*	-38.5%
O=C(O)c1cc([N+](=O)[O-])ccc1N1CCC(Cc2ccccc2)CC1	10.0%	12.2%	0.2%	i	i	-16.3%
CC1=CC2=NC(=O)/C(=C\c3ccc(-c4cccc(Cl)c4)o3)C(=N)N2O1	8.2µM*	10.3µM*	-15.3%	4.11µM*	u	-24.9%
Cc1cc(C)cc(NC(=O)CCC(=O)N2CCSc3ccccc32)c1	0.3%	-1.2%	11.2µM*!	i	i	-0.6%
Cc1cccnc1CN1CCN(C(=O)c2cc(COc3ccc4ncccc4c3)on2)CC1	u	-5.7%	u	u	6.51µM*	-0.7%
O=C(CN1CCN(Cc2ccccc2)CC1)Nc1cccc(Cl)c1	-1.1%	-14.5%	-1.3%	i	u	-14.4%
S=c1nc(-c2ccccc2Br)[nH][nH]1	10µM*	7.08µM*	4.9%	i	i	-11.0%
O=C1CC(c2ccc(Cl)cc2)Oc2ccc(Cl)cc21 (centres undefined)	u	u	4.2%	i	i	-22.4%
CCN(C(=O)c1cc2c(s1)-c1c(C)cccc1OC2)c1ccccc1F	x	x	u	i	i	-4.9%
Cc1cc(C)c(C)c(OCCNCc2ccccc2)c1	14.6µM*	u	-26.0%	i	u	-32.7%
CCC1CCCCN1CCCNC(=O)c1[nH]c2ccccc2c1Sc1ccc(Cl)cc1 (centres undefined)	x	x	u	i	i	-114.5%
OC[C@@H]1CN(CCN2CCOCC2)C[C@H](n2cnc3c(NC4CCCC4)ncnc32)O1	17.0%	u	7.6%	i	i	-3.4%
N#C/C(=N\Nc1ccc(Cl)cc1)C(N)=S	2.31µM*	9.2µM*	u	i	i	-36.7%
CC(C)(C)NC(=O)C(c1ccccc1)n1c(=O)c(-c2cc3ccccc3[nH]2)nc2ccccc21 (centres undefined)	u	u	x	u	23.1µM*	x
CCCOc1cccc(C(=O)N(Cc2ccc(OC)c(OC)c2)C2CCS(=O)(=O)C2)c1 (centres undefined)	-5.0%	11.3%	1.1%	i	16.4µM*	2.2%
COc1ccc(C(=O)Nc2ccc(C3=NNC(=O)CC3C)cc2NC(=O)c2ccc(OC)cc2)cc1 (centres undefined)	-20.8%	-10.0%	-9.5%	i	u	-21.2%
COc1ccc(Nc2nc(-c3sc(C)nc3C)cs2)cc1	3.66µM*	5.17µM*	u	5.8µM*	1.64µM*	-38.2%
CN(Cc1ccc(OC(F)F)cc1)C(=O)c1cccc(S(=O)(=O)N2CCN(Cc3ccccc3)CC2)c1	-17.0%	-21.7%	10µM*	14.6µM*	u	-3.8%
SMILES	HT1080 IDH1KD tx	HT1080NT lethal	TGFb inhibitor	KB-3-1 tox	KB-V1 cytotox	HepG2 viability
COC(=O)c1scc(-c2ccc(C)cc2)c1S(=O)(=O)N1CCN(c2ccccc2F)CC1	x	x	-2.1%	i	i	-17.0%
Cc1cc2c(cc1S(=O)(=O)CCC(=O)N1CCCC(C)C1)OCC(=O)N2 (centres undefined)	x	x	-13.5%	i	u	-5.2%
CCC(Oc1ccc(F)cc1)C(=O)Nc1nc(-c2ccc(F)cc2)ns1 (centres undefined)	x	x	-21.8%	x	x	-52.0%
O=C(CSc1ccccn1)Nc1nonc1[N+](=O)[O-]	u	20.6µM*	11.2µM*	u	10.3µM*	12.6µM*
Cc1ccc(-n2c(C)cc(/C=C3\SC(=O)NC3=O)c2C)cc1	-0.8%	1.6%	-20.1%	i	i	-1.7%
Cc1cc(N2CCN(c3ccccc3)CC2)n2ncnc2n1	-2.8%	0.6%	-3.0%	i	u	8.0%
CCCCCn1c(SCC(=O)OCC)nc2cc(C(=O)NCc3ccco3)ccc2c1=O	-1.9%	7.2%	-6.3%	i	20.6µM*	-18.6%
COc1cccc(C=C2SC(=S)NC2=O)c1	-5.4%	-9.5%	0.0%	u	u	-14.8%
CC(C)c1ccc(NC(=O)C2Cc3ccccc3N2C(=O)c2ccccc2)cc1 (centres undefined)	x	x	1.4%	i	u	0.4%
O=C(NCCC1=CCCCC1)C(=O)NCC1OCCCN1S(=O)(=O)c1ccccc1 (centres undefined)	2.6%	3.0%	1.4%	i	9.2µM*	7.9%
CCc1nc2ccc(C(=O)NCc3ccc4c(c3)OCO4)cn2c1N(CC)Cc1cccc(Br)c1	-1.6%	u	u	u	u	-30.4%
Cc1ccc2c(c1)c1c3n2CCN(C(=O)CCl)C3CCC1 (centres undefined)	u	16.4µM*	u	i	i	-102.3%
CCN(CC)S(=O)(=O)c1cc(C(=O)Nc2ccccc2[N+](=O)[O-])ccc1Cl	u	-24.4%	15.8µM*	i	u	-33.0%
CCCn1c(SCC(=O)NCC)nc2sc3c(c2c1=O)CCC3	0.8%	-3.8%	1.6%	i	u	-0.5%
COCCNC(=O)Cc1c(C)c2c(cc(C)c3c(C(C)(C)C)coc32)oc1=O	8.2µM*	6.51µM*	-28.5%	u	u	-27.4%
CC1CCN(CCOc2ccc(OCc3ccccc3)cc2)CC1	-13.7%	-17.5%	u	i	14.6µM*	-0.5%
CC(C)CC(=O)NC1(C(F)(F)F)C(=O)Nc2c1c(=O)[nH]c(=O)n2-c1ccccc1 (centres undefined)	x	x	-0.4%	i	i	-7.5%
